Only some compounds are listed: those with a hit (about 1.4% of all), similar ones and a draw of the others.
GLS inh: inhibitors of human glutaminase (GLS); O94925; GLS enzymatic activity, qHTS titration; Potency, µM (series often up to 45.5 µM), for the others: at the highest dose activity change, negative = inhibition, usual class: inhibitors; 410,000 compounds, 0.21% hits; AID 624170; also: potency is read from the fitted curve at half-maximal effect; % is scaled to controls: 0 for no effect and ±100 for the full control effect
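hKGA in 45 mM KH2PO4 (pH 8.2), 0.02% Tween-20 with compound, then 1mM L-Glutamine (stock as added) plus glutamate oxidase/HRP/Amplex red coupling mix. Fluorescence read initially and after 30 min at RT; signal change reflects glutamate formation.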
mIDH1 inhibitor: blocks human mutant IDH1 R132H enzyme; Potency, µM (doses to about 76.6 µM), without a hit: at the top dose activity change, negative = inhibition, actives largely listed as inhibitors; IDH1-R132H enzyme, NADPH consumption, diaphorase/resazurin fluorescence; 390,000 compounds, 0.093% hits; also: potency is read from the fitted curve at half-maximal effect; % is scaled to controls: 0 for no effect and ±100 for the full control effect; nearly all actives have a fitted effect of over 65% in size
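IDH1-R132H (0.5 ug/mL dispensed) in pH 7.5 Tris buffer was preincubated 30 min with compound, then given a substrate mix of 0.016 mM NADPH and 2 mM alpha-KG for 80 min at room temperature; remaining NADPH was read by diaphorase/resazurin fluorescence.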
LDHA inh: blocks human lactate dehydrogenase A. P00338. purified LDHA, NADH/diaphorase-resazurin fluorescence; stronger effect = lower value. activity change, % (values are at about 110 or 230 µM). 480,000 compounds, 0.15% hits. AID 1347041; in the data active = activity change below about -30%; inconclusive = mostly about -25% to -30%;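 also: plate controls were DMSO wells for no effect and wells without enzyme for full effect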
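Human LDH5 (2 nM) was incubated with 0.06 mM NADH and 0.2 mM pyruvate for 5 min at room temperature in Tris pH 7.4. Remaining NADH was coupled through diaphorase/resazurin, and resorufin fluorescence was read at 0 and 20 min.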
rTrxR1 inhibitor: inhibitors of rat thioredoxin reductase 1; O89049; recombinant rTrxR1, NADPH fluorescence consumption, selenite substrate; Potency, µM (doses to about 114 µM), for the others: at the top dose activity change, negative = inhibition, hits mostly inhibitors; 390,000 compounds, 1% hits; also: potency is read from the fitted curve at half-maximal effect; % is scaled to controls: 0 for no effect and ±100 for the full control effect; nearly all actives have a fitted effect of over 65% in size
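Rat TrxR1 (90 nM in the dispensed reagent) was pre-reduced with 400 uM NADPH for 5 min at room temperature, then incubated with compound for 15 min. After 400 uM selenite was added, NADPH fluorescence (Ex 340/Em 450 nm) was followed for 8 min.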
TrxR1 substrate: substrates of rat thioredoxin reductase 1; Potency, µM (doses to about 114 µM), inactives show at the highest dose activity change, negative = substrate turnover; purified TrxR1 substrate turnover, NADPH consumption readout; AID 588456; 390,000 compounds, 0.01% hits; O89049; also: potency is read from the fitted curve at half-maximal effect; % is scaled to controls: 0 for no effect and ±100 for the full control effect; nearly all actives have a fitted effect of over 50% in size
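Rat TrxR1, dispensed at 90 nM, was prereduced with 400 uM NADPH (final) for 5 min at ~22 deg C, then incubated with compound 15 min before 400 uM selenite. A first-read NADPH fluorescence drop versus no-compound background flagged substrates.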
PKM2 act: PKM2 (human) enzyme activation. purified PKM2, Kinase-Glo ATP luminescence, activation; response scale: 0% is enzyme alone, no compound. Potency, µM (top dose mostly 57.5 µM), without a hit: at the highest dose activation, most hits filed as activators. 260,000 compounds, 0.34% hits. AID 1631; also: potency is read from the fitted curve at half-maximal effect; % is scaled to controls: 0 for no effect and ±100 for the full control effect; nearly all actives have a fitted effect of over 55% in size
Target sequence (P14618 whole entry, looked up): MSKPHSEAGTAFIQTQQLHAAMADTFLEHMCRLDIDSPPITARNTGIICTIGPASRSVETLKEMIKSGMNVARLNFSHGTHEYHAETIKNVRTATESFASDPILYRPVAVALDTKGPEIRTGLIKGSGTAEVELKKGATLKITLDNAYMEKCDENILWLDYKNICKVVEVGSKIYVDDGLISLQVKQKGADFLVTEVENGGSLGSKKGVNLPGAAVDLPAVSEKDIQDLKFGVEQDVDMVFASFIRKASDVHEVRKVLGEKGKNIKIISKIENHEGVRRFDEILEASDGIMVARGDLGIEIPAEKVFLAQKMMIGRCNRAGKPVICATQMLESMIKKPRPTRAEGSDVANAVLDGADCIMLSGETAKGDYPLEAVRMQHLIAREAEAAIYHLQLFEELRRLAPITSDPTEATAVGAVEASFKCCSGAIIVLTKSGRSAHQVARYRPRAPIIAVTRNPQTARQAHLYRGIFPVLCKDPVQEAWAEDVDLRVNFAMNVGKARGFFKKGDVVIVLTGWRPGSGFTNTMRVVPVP
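Kinase-Glo luminescence reports ATP generated from ADP (0.1 mM) and PEP (0.5 mM) by purified hPK-M2 after 1 h at room temperature, pH 7.2 imidazole buffer; intermediate enzyme activity allows detecting inhibitors and activators.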
Resorufin autofl: interferes with resorufin fluorescence in IDH1 counter-screen; shares compounds with mIDH1 inhibitor; inhibition of signal, % at 51.2 µM; 750 tested, under 10 active; Resorufin detection reagent fluorescence interference, cell-free;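 also: 0% = wells with normal resorufin and full inhibition = wells lacking resorufin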
IDH1 WT: selectivity of mutant IDH1 inhibitors: human wild-type IDH1; WT IDH1 enzyme, NADPH diaphorase/resazurin fluorescence; Potency, µM (top dose mostly 115 µM), without a hit: at the highest dose activity change, negative = inhibition, actives largely listed as inhibitors; shares compounds with mIDH1 inhibitor; AID 623995; 750 compounds, 9% hits;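 also: potency is read from the fitted curve at half-maximal effect; 0% = full WT IDH1 enzyme control and full inhibition = no enzyme wells; nearly all actives have a fitted effect of over 55% in size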
mIDH1 confirm: mutant IDH1 (human) inhibition, confirmed; Potency, µM (doses to about 76.6 µM), for inactives: at the top dose activity change, negative = inhibition, hits mostly inhibitors; 750 compounds, 83% hits; IDH1 R132H enzyme, NADPH diaphorase/resazurin fluorescence; shares compounds with mIDH1 inhibitor; also: potency is read from the fitted curve at half-maximal effect; nearly all actives have a fitted effect of over 50% in size
The depositor's hits bear a star; ? = inconclusive; . = no result given; [ ] = another dose, or the depositor's remark. Unless noted, calls follow the shape of the dose curve; as a rule, active = well fitted curve in the direction sought with a large enough effect; inconclusive = small, poorly fitted or top-dose-only effect, or another doubt; inactive = no such curve, though single readings can be large; an effect the other way counts as inactive or inconclusive.

SMILES	GLS inh	mIDH1 inhibitor	LDHA inh	rTrxR1 inhibitor	TrxR1 substrate	PKM2 act	Resorufin autofl	IDH1 WT	mIDH1 confirm
COc1cccc(C(=O)Nc2ccc3oc(-c4ccccc4)cc(=O)c3c2)c1	.	.	1	.	.	.	.	.	.
Cc1ccccc1/C=N/NC(=O)c1ccc(C(C)(C)C)cc1	.	.	-9	.	.	.	.	.	.
Cc1ccc(NC(=S)Nc2cccc3cnccc23)c(C)c1	1%	3%	17	2%[57.1 µM]	4%[57.1 µM]	.	.	.	.
CC(C)CNC(=O)CCCc1nnc2c(=O)n(-c3ccc(Cl)cc3)ccn12	.	.	5	.	.	.	.	.	.
Cc1ccc(N(C(=O)c2nsc(Cl)c2Cl)C(C(=O)NC2CCCC2)c2ccc(O)cc2)cc1C (stereo not given)	1%	?	-7	22%[57.1 µM]	7%[57.1 µM]	2%	1	16%	14µM*
CCN(CC)c1ccc(/C=N/c2sc(C)c(C)c2C#N)cc1	.	.	2	.	.	.	.	.	.
COc1ccc(C(=O)Nc2ccc3c(c2)OCCCO3)c(O)c1	.	.	12	.	.	.	.	.	.
CCCc1cc(N2CCN(C(=O)c3ccco3)CC2)n2c(nc3ccccc32)c1C#N	18%	?	0	2%[57.1 µM]	17%[57.1 µM]	24%	-4	?	40µM*
CC(C)(C)c1ccc(S(=O)(=O)Nc2ccc(Cc3ccncc3)cc2)cc1	12%	?	3	1%	-12%	1%	-1	-6%	20µM*
CN(C(=O)c1cc(-c2ccccc2)c(N2CCOCC2)s1)C1CCS(=O)(=O)C1 (stereo not given)	.	.	7	.	.	.	.	.	.
OCC(O)C[n+]1cccc(Br)c1 (stereo not given)	.	.	-10	-13%	-1%	.	.	.	.
CC(=O)N1CCc2c(sc3c2c(=O)n(-c2ccc(C)cc2)c(=O)n3Cc2c(F)cccc2Cl)C1	-13%	?	-2	5%	1%	.	3	35µM*	22µM*
COC(=O)c1c(C)cc(O)c(C=O)c1O	-4%	-1%	17	-4%	-1%	.	.	.	.
COc1ccc(C2C(C#N)=C(N)N(c3sc4c(c3C#N)CCCC4)C3=C2C(=O)CC(C)(C)C3)cc1OC (stereo not given)	-6%	?	-1	-8%	-2%	-18%	3	-4%	-25%
COc1cc2cc(C(=O)NCC(=O)Nc3nccs3)n(C)c2c(OC)c1OC	.	.	16	.	.	.	.	.	.
Cc1cccc(C(=O)OCc2ncc(-c3ccccc3)o2)c1O	.	.	8	.	.	.	.	.	.
Fc1ccc(Nc2nc(NCc3ccco3)c3ccccc3n2)cc1	8%	?	-8	30%	18%	-2%	9	6%	28µM*
